Measurements as given in PubChem BioAssay AID504467 (National Center for Advancing Translational Sciences (NCATS), 2011).
Among all 330,000 compounds or so, about 7,700 (2.3%) were called active. Not shown: some 26% with an inconclusive outcome. The sample holds actives, similar compounds and a random draw of the others, so the mix is not that of the screen. Calls come from the whole dose curve; as a rule, active = well fitted inhibition curve with a large enough effect; inconclusive = small, poorly fitted or top-dose-only effect, or effect the other way; inactive = flat fitted curve, though single readings scatter.

Assay: qHTS screen for small molecules that inhibit ELG1-dependent DNA repair in human embryonic kidney (HEK293T) cells expressing luciferase-tagged ELG1; note: nearly all actives have a fitted effect of over 55% in size
Conditions: HEK293T ELG1-luciferase reporter, luminescence, 16 h, DNA damage induced by 5-fluorouridine; series mostly up to 46.1 µM; activity change, negative = inhibition: at the top concentration
Excerpt: NIH Molecular Libraries Probe Production Network [MLPCN] NIH Chemical Genomics Center [NCGC] MLPCN Grant: 1 R03 MH092164-01 Assay Provider: Kyungjae Myung, NHGRI, NIH Keywords: MLPCN, qHTS, NCGC, genotoxicity, cancer Assay Overview: Cancer cells divide rapidly compared to normal cells in the body. During cell division, cancer cells need to duplicate their genome by DNA replication. The failure of genome duplication leads to cancer cells' death. Therefore, inhibitors of DNA replication could specifically kill cancer cells. Based on this concept, many chemotherapeutic agents were developed and have been used to treat cancer patients. However, there are a limited number of agents available in the clinical setting, and some of those that do exist have low efficacy and severe side effects. Therefore, if we can find the compounds that effectively block DNA replication either by directly damaging DNA or by inhibiting other cellular mechanisms, the options for cancer treatment will be broadened. With this in mind, we developed a quantitative high-throughput ELG1-luciferase reporter gene assay. Small molecules that specifically block ELG1 function in response to DNA damage can be identified by monitoring the suppression of luciferase activity. Since ELG1 defines a pathway for repairing DNA damage, agents blocking ELG1 function can be used to sensitize cancer cells to chemotherapeutic agents whose mechanism of action involves the induction of DNA damage.
Assay Protocol Summary: For genotoxicity screening, 2,000 cells in 4 uL/well were dispensed into white, solid-bottom 1536-well plates using a solenoid-based dispenser. Following transfer of 1 uL 5-Fluorouridine and 23 nL compound or DMSO vehicle by a pin tool, the plates were incubated 16 hr at 37 °C and 5% CO2. 5 ul ONE-Glo (Promega) was then added to each plate and following a 30 min incubation at room temperature, luciferase activity was quantified on a ViewLux CCD-based plate reader.
% is set by controls: 0 for no effect and ±100 for the full control effect; potency is the fitted concentration of half-maximal effect.

SMILES | activity change, negative = inhibition | Potency
COc1ccccc1/C=N\Nc1cc(C)nc(-n2nc(C)cc2C)n1 |  | 23.1 µM (active)
Cc1ccc2c(c1)C(c1ccccc1)N(C(=O)c1ccc(F)cc1)CC(=O)N2 (centres undefined) | -4.96% (inactive) | 
Cc1cccc(N(Cc2ccccc2)C(=O)c2ccccc2F)c1 | -11.6% (inactive) | 
COC(=O)c1c(NC(=O)C2CC(C)=C(C)CC2C(=O)O)sc2c1CCCCC2 (centres undefined) | -0.0644% (inactive) | 
CC(=O)N1CCCc2cc(S(=O)(=O)N3CCCC(C(=O)N4CCN(c5cccc(Cl)c5)CC4)C3)ccc21 (centres undefined) |  | 20.6 µM (active)
Cc1cccc(OCC(O)Cn2c(N3CCCCC3)nc3c2c(=O)[nH]c(=O)n3C)c1 (centres undefined) | -12.2% (inactive) | 
CN1CCC(N(C)S(=O)(=O)c2ccc(NC(=O)c3cccc(C#N)c3)cc2)CC1 | 0.329% (inactive) | 
Cc1cc(NCc2cccnc2)no1 | -0.988% (inactive) | 
COC(=O)c1c(NC(=O)CCCC(=O)O)sc2c1CCCCC2 | 6.79% (inactive) | 
COc1ccc2ccccc2c1/C=N/NC(=O)c1cc(C)[nH]n1 | -0.422% (inactive) | 
Cc1nc(Cl)c2oc3ccccc3c2n1 | 2.76% (inactive) | 
Cc1ccc(OCC(=O)Nc2ccc(N3CCN(C(=O)c4ccco4)CC3)cc2)c(C)c1 |  | 10.3 µM (active)
COc1ccc(CNc2ncnc3ccccc23)cc1 |  | 2.59 µM (active)
CCCCn1c(N)c(N(CC)C(=O)c2ccc(N(C)S(=O)(=O)c3ccc(C)cc3)cc2)c(=O)[nH]c1=O | 2.79% (inactive) | 
CCN(C[C@H]1N[C@@](CC)(C(=O)OC)[C@H]2C(=O)N(C)C(=O)[C@@H]12)C(=O)Nc1ccc(F)cc1 | 17.4% (inactive) | 
Cc1cccc(C(=O)NCCCN2CCCC2=O)c1 | 0% (inactive) | 
Cc1ccc(S(=O)(=O)NCC2CCC(C(=O)N3CCOCC3)CC2)cc1 (centres undefined) | 12.9% (inactive) | 
CCn1ccnc1CN(C)C(=O)c1cc(COc2ccc(-n3cncn3)cc2)on1 | 1.51% (inactive) | 
CS(=O)(=O)c1ccc2nc(NC(=O)c3ccc(N4CCCC4=O)cc3)sc2c1 | -12.2% (inactive) | 
C=CCN1CN(S(=O)(=O)c2ccc(OC)cc2)c2nc3ccccc3nc21 | 4.11% (inactive) | 
CCn1nc(C(=O)Nc2ccc(N3CCOCC3)cc2)c2ccccc2c1=O | -3.51% (inactive) | 
CC(C)Cn1c(N)c(C(=O)NCc2cccs2)c2nc3ccccc3nc21 |  | 9.2 µM (active)
COc1cc(/C=C/C(=O)OCC(=O)c2ccccc2)cc(OC)c1OC | 0.612% (inactive) | 
CC(=O)c1cccc(NC(=O)c2ccncc2)c1 | -4.98% (inactive) | 
N#Cc1cccc(NC(=O)C2CCCN(C(=O)c3ccc(Cl)cc3)C2)c1 (centres undefined) | -29.3% (inactive) | 

SMILES | activity change, negative = inhibition | Potency
Cc1ccc(S(=O)(=O)N2CCN(CC(=O)N/N=C/c3cc([N+](=O)[O-])ccc3Cl)CC2)cc1 | -1.1% (inactive) | 
COC(=O)c1ccc(C(=O)NC2CC(C)(C)Cc3c2cnn3-c2ccc(F)cc2)nc1 (centres undefined) | 7.96% (inactive) | 
O=C(COC(=O)CCCN1C(=O)c2cccc3cccc(c23)C1=O)NC1CCS(=O)(=O)C1 (centres undefined) | 16.1% (inactive) | 
C=CC[C@@H](CC(=O)NCCO)C(=O)N[C@H](C)COC(=O)[C@@H](CC=C)CC(=O)OC(C)(C)C | 9.21% (inactive) | 
COc1ccc(Cl)cc1NC(=O)COC(=O)c1ccc(Br)o1 | 22.8% (inactive) | 
OCCCNc1nccc(-c2cc(Nc3cccc(Cl)c3)ncn2)n1 |  | 0.92 µM (active)
NC(=O)c1ccc(Nc2ccc3c(c2)CCC3)c([N+](=O)[O-])c1 |  | 11.6 µM (active)
CC(=O)Nc1ccc(S(=O)(=O)NCC(=O)OCC(=O)c2ccc[nH]2)cc1 | 9.79% (inactive) | 
COc1cccc(CNC(=O)C2CCCN(S(=O)(=O)N3CC(C)CC(C)C3)C2)c1 (centres undefined) | 7.78% (inactive) | 
COc1ccccc1NC(=O)C1=C(C)NC(=O)NC1c1ccc(C)s1 (centres undefined) | 4.16% (inactive) | 
Cc1cc2oc(=O)cc(CN(C)Cc3ccc(OC(F)F)cc3)c2cc1Cl | -14.2% (inactive) | 
Cn1c(SCC(=O)N2CCCCC2)nc2c(c1=O)SCC2 | 0.685% (inactive) | 
COc1cc(S(=O)(=O)N2CCN=C2c2ccccc2)ccc1Cl | 12.4% (inactive) | 
O=S1(=O)CCOC[C@H](CC2CCCCC2)N1Cc1ccc(F)cc1 | 8.78% (inactive) | 
O=C(Nc1cc(-c2nc3ncccc3o2)ccc1Cl)c1ccco1 | -14.8% (inactive) | 
CCN(C[C@H]1N[C@@](CC)(C(=O)OC)[C@H]2C(=O)N(Cc3ccccc3)C(=O)[C@@H]12)S(=O)(=O)c1ccccc1 | -17% (inactive) | 
O=S(=O)(Nc1cc(Cl)ccc1N1CCOCC1)c1ccccc1Cl | -7.01% (inactive) | 
Cc1cc(=O)oc2c3c(cc(OCC(=O)N[C@H](C(=O)O)c4ccccc4)c12)OC(C)(C)CC3 | -12.2% (inactive) | 
Cc1ccc(C(=O)COC(=O)CCN2C(=O)C3C4CCC(C4)C3C2=O)cc1C (centres undefined) | -2.83% (inactive) | 
O=C(Nc1nc2ccc(S(=O)(=O)N3CCCC3)cc2s1)C1CCCO1 (centres undefined) | -0.48% (inactive) | 
CN(CC1CCCO1)S(=O)(=O)c1ccc(C(=O)Nc2ccc([N+](=O)[O-])cc2)cc1 (centres undefined) |  | 1.83 µM (active)
COc1ccccc1N1CCN(S(=O)(=O)CCNC(=O)c2ccc(OC(C)C)cc2)CC1 |  | 13 µM (active)
C/C(Cl)=C\Cn1c(Nc2cccc(C)c2)nc2c1c(=O)n(C)c(=O)n2C |  | 9.2 µM (active)
O=C1CC2(CC(c3ccc(Cl)cc3)=NO2)C(=O)N1c1ccccc1 (centres undefined) | -2.34% (inactive) | 
